Screening data as filed in PubChem BioAssay.
Pf Dd2 growth = qHTS Primary assay for Inhibitors of Plasmodium falciparum Dd2 growth in vitro; Potency, µM (top dose mostly 28.9 µM), usual class: inhibitors; P. falciparum Dd2 growth, SYBR Green, 72 h; hit rate 4.3% among 120,000; AID 1347417, 2020; active means well fitted inhibition curve with a large enough effect; further: nearly all actives have a fitted effect of over 65% in size
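Readout: SYBR Green fluorescence, 485 nm excitation, 535 nm emission, after ~16 h lysis at 37C. Before that, Dd2-infected red cells (2.5% hematocrit) grew 72 h with compound, 29 uM top final concentration.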
Numbers stand for hits; - = inactive; [ ] = another dose, or the depositor's remark. The sample as a whole holds a higher share of hits than the screen did.

SMILES	Pf Dd2 growth
Cc1cccc(C(=O)N2C[C@@H]3CCCN4CCC[C@@H]([C@H]34)[C@H]2CCCC(=O)NCC2CC2)c1	-
Cn1c(SCc2ccc(F)cc2)nc2ccc(C(=O)NCc3cccc(Cl)c3)cc21	10µM
COc1ccc(NC(=O)c2cnc3c(c2)N(c2ccccc2OC)CCC3)cn1	6.31µM
Cc1ccc(C(=O)Nc2cccc(C(=O)OCc3cc(=O)n4c5c(sc4n3)CCCC5)c2)cc1	-
COc1ccc(OC)c(CCNC(=O)c2c(C)oc3ncn(C)c(=O)c23)c1	-
COc1ncccc1-c1cc(-c2c(C)noc2C)cc2c1C(=O)N(C)C2=O	-
CCOc1ccc(-c2oc3ccccc3c(=O)c2O)cc1OCC	10µM
Cc1cccc(Nc2nc(N)nc(N)c2S(=O)(=O)c2ccccc2)c1	-
COc1cccc([C@@H]2CCN(Cc3ccc(NC(C)=O)cc3)C[C@H]2O)c1	-
CCc1nc(CN2CCCC(CO)(CC3CC3)C2)cs1 (stereo not drawn)	13µM
COc1ccc(-c2cc(C(F)F)n3ncc(C(=O)Nc4cc(OC)ccc4OC)c3n2)cc1	-
O=C(c1cc(-c2ccccc2)nc2ccccc12)N1CCOCC(CO)C1 (stereo not drawn)	-
CS(=O)(=O)Nc1ccc(C2(C(=O)NCc3ccc(Cl)cc3)CCCCC2)cc1	-
CCc1ccc(-c2nc(CSCC(=O)NCc3ccccc3OC)c(C)o2)cc1	-
CCOC(=O)c1cccc(NS(=O)(=O)c2cc3c(cc2C)NC(=O)CO3)c1	-[0.594 µM]
O=C1CC(C(=O)O)C2(CCN(C(=O)C3(Cn4ccnc4)CC3)CC2)N1 (stereo not drawn)	-
CCc1nncn1C1CCN(S(=O)(=O)c2cccc(C)c2)CC1	-
Cc1cc2c(cc1S(=O)(=O)C(C)CC(=O)NC1CCC(C)CC1)OCC(=O)N2 (stereo not drawn)	-
CCOc1cc(=O)n2c(c1C(=O)NCCOC)CCCCC2	-
COc1ccc(-c2nn(-c3ccccc3)cc2CN2CCN3CCCC3C2)c(F)c1 (stereo not drawn)	7.1µM
O=C(Cn1cccc1-c1nc(-c2ccccc2)no1)Nc1cccc(Cl)c1	2.51µM
O=C(Nc1ccc(C(F)(F)F)cc1)N1CCC2(CC1)C(=O)NCN2Cc1ccc(Cl)cc1	-
COc1ccccc1NC(=O)CSC1=Nc2ccccc2C2=NC(CCC(=O)NCCc3ccccc3)C(=O)N12 (stereo not drawn)	-
CC(=O)N1CCN(c2nc(-c3c(C)noc3C)cc3cc(CN(C)C)oc23)CC1	7.9µM
Cc1ccc(CNC(=O)CSc2nc3n[nH]c(C)c3c(=N)n2-c2cccc(C)c2)cc1	-
SMILES	Pf Dd2 growth
CC(C)CC(=O)NCCC1CCN(C(=O)Nc2ccccc2)CC1	-
CC(C)CCN1CCC2(CC1)C(=NC1CCCC1)NC(=O)N2c1cc(F)cc(F)c1	-
COc1cccc(C(=O)N2CCN(C(C(=O)O)c3ccc(O)cc3)CC2)c1 (stereo not drawn)	-
O=C(NCCc1ccccc1)c1ccc2nc(CCc3ccccc3)oc2c1	-
Cc1cc(C)c(/C=C/c2onc(C)c2S(=O)(=O)N2CCC(C(=O)NCc3ccco3)CC2)c(C)c1	11.2µM
O=C(CSc1nc2ccccc2n1Cc1ccccc1F)NCc1ccccc1	-
Cc1ccc(-n2c(SCC(=O)Nc3cccc(Cl)c3)nc3n[nH]c(C)c3c2=N)cc1	13µM
CNC(=O)[C@@H]1CN(C(=O)c2cc3ccc(OC)cc3[nH]2)C[C@H]1C1CCN(C)CC1	-
Cc1ccc2nc(-c3c[nH]c4ccccc34)c(Nc3ccccc3C)n2c1	-
Cc1oc2ccc(O)c(CN(C)Cc3ccccc3)c2c1C(=O)Nc1cccc(Cl)c1C	3.16µM
Cn1ccnc1CNC[C@H]1Cn2cc(-c3ccccc3)nc2CO1	-
COCCCNC(=O)CCc1cc2ccccc2[nH]c1=O	-
Cc1cc2c(cc1C)NC(CC(=O)Nc1cccc(C)c1C)C(=O)N2 (stereo not drawn)	3.2µM
Cc1c(Cl)cccc1NC(=O)Cn1cccc1-c1nc(-c2ccc(F)cc2)no1	-
O=C(Cn1nnnc1CN1CCOCC1)N1CCN(c2ccc(Cl)cc2)CC1	-
Cc1ccc(S(=O)(=O)N2CC(c3nc(-c4ccncc4)no3)C2)cc1	-
Cc1c(C(=O)NCC(c2ccc(Cl)cc2)N2CCOCC2)oc2ccccc12 (stereo not drawn)	-[0.594 µM]
COc1ccc(Cn2c(=O)c3cccnc3n(CC(=O)Nc3c(C)cc(C)cc3C)c2=O)cc1	-
CC1CN(C(=O)CCC(=O)NCc2ccc(F)cc2)c2cc(Cl)ccc2O1 (stereo not drawn)	-
CCOc1ccc(CNC(=O)c2oc3c(c2C)-c2nn(Cc4cccc(Cl)c4)cc2CC3)cc1	11µM
CCc1cc(N2CCOCC(O)(CN3CCCC3)C2)nc(N2CCCC2)n1 (stereo not drawn)	5.6µM
Cc1cnc(-c2ccccc2)n1C1CCCN(C(=O)Nc2ccccc2F)C1 (stereo not drawn)	-
O=C(NC(C(=O)N1CCCCC1)C1CCN(C(=O)c2ccccc2)CC1)c1ccccc1Cl (stereo not drawn)	-
COc1ccc(C(=O)N2CC[C@@H](CC(=O)O)[C@@H](CCN(CCN3CCOCC3)c3ccccc3)C2)cc1	-
CN(Cc1ccccc1)Cc1cc(CC2(NCc3cccnc3)COC2)no1	-
SMILES	Pf Dd2 growth
NC(=O)CCC[C@H]1NC[C@@H]2C[C@H]1CN(Cc1ccccc1)C2	-
Cc1ncsc1CCCNc1nc(-c2ccccn2)nc2c1CCNCC2	-
COc1ccc(CNC(=O)C2CCN(Cc3nc(-c4ccc(OC)c(OC)c4)oc3C)CC2)cc1	-
Cc1cc(Cl)ccc1OCC(=O)N(Cc1ccco1)Cc1ccco1	-
COc1cc(NC(=O)CSc2nc(-c3ccc(C(C)C)cc3)no2)cc(OC)c1	0.71µM
CC(C)(C)c1ccc(C(=O)NCCc2csc(-c3ccc(Cl)cc3)n2)cc1	-
Cc1ccc2c(c1)c1c(c(=O)n(Cc3ccccc3)c(=O)n1CC(=O)Nc1ccccc1F)n2C	-
CC[C@H]1CN(S(=O)(=O)c2c(C)noc2C)CC[C@H]1CC(=O)O	-
COc1cc(-c2nc(SCC(=O)Nc3ccc(C)cc3)c(-c3ccc(F)cc3)[nH]2)cc(OC)c1OC	-
Cc1cccc(C2CC(=O)Nc3cc4c(cc32)OCO4)c1 (stereo not drawn)	-
Cc1ccc(-c2nc3cc(NC(=O)c4cc5ccccc5o4)ccc3o2)cc1	-
CCC(=O)N1CCCC(c2nc(-c3ccccc3)no2)CCNC(=O)CC1 (stereo not drawn)	-
Cc1ncc2c(n1)C[C@@H]1CC[C@H]2N1C(=O)CCC1CCCC1	-
Cc1cnc(CC2CCCN(C(=O)COc3ccccc3)C2)n1Cc1ccc(F)cc1 (stereo not drawn)	-
COc1cccc(C2C(C(=O)Nc3ccccc3OC)=C(C)Nc3nc4ccccc4n32)c1 (stereo not drawn)	7.1µM
O=C([C@H]1CCC[C@@H](O)C1)N1CCN(Cc2ccc(C(F)(F)F)cc2)CC1	-
Cc1cccnc1CNC[C@H]1Cn2cc(-c3ccccc3)nc2CO1	-
COc1ccc(Nc2cnc3ccc(-c4ccccc4OC)nn23)cc1OC	-
CCc1ccc(NC(=O)C2CCCN(S(=O)(=O)c3ccc(F)cc3)C2)cc1 (stereo not drawn)	-
O=C(Nc1ccnn1C1CCN(C(=O)Cn2cccn2)CC1)C1CCCC1	-
CCc1ccc2oc(C(=O)Nc3cccc(Cl)c3C)cc(=O)c2c1	-
CC(C)(C)CC(=O)N1CCC(N2CC3CC(C2)[C@H]2CCCC(=O)N2C3)CC1 (stereo partly drawn)	-
